Measured values published in PubChem BioAssay (EPA / NIEHS).
The source made the active and inactive calls. The calls were made as follows: active = hit-call score of the fitted dose curve at least 0.9, where 1 is the maximum; inactive = score below 0.9.

How the values were obtained:
Conditions in all cases: mRNA level, 48 h; actives raise or lower the signal
[1] = read-out: Glutamate-cysteine ligase catalytic (GCLC), GCLC (gene 2729); test: LTEA_HepaRG_GCLC: Life Technologies and Expression Analysis (LTEA) Assay for Glutamate-cysteine ligase catalytic (GCLC) using HepaRG (AID 2283498)
How it was run: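 Oxidative-stress marker GCLC is measured as mRNA change in human HepaRG liver cells after 48 h chemical treatment in 0.5% DMSO, eight concentrations from 100 uM. Activity is fitted bidirectionally against vehicle.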

[2] = read-out: growth arrest and DNA damage 45 (GADD45G), GADD45G (gene 10912); test: LTEA_HepaRG_GADD45G: Life Technologies and Expression Analysis (LTEA) Assay for growth arrest and DNA damage 45 (GADD45G) using HepaRG (AID 2283499)
How it was run: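 GADD45G transcript level by qRT-PCR (housekeeping-normalized: ACTB, GAPDH, POLR2A) after 48 h chemical treatment of a single HepaRG lot in serum-free induction medium; eight-point half-log series up to 100 uM in 0.5% DMSO, duplicates, up- or down-regulation scored.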

[3] = read-out: Glutamate-cysteine ligase regulatory (GCLM), GCLM (gene 2730); test: LTEA_HepaRG_GCLM: Life Technologies and Expression Analysis (LTEA) Assay for Glutamate-cysteine ligase regulatory (GCLM) using HepaRG (AID 2283500)
How it was run: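 GCLM expression quantified by qRT-PCR, normalized to three housekeeping genes, after 48 h chemical treatment of HepaRG cells in duplicate at 8 concentrations (top 100 uM, half-log steps, 0.5% DMSO). Changes fitted both directions against vehicle.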

[4] = read-out: Glutathione S-transferase M3 (GSTM3), GSTM3 (gene 2947); test: LTEA_HepaRG_GSTM3: Life Technologies and Expression Analysis (LTEA) Assay for Glutathione S-transferase M3 (GSTM3) using HepaRG (AID 2283501)
How it was run: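 GSTM3 transcript levels came from Fluidigm TaqMan qRT-PCR normalized to three housekeeping genes, fitted in both directions against DMSO. HepaRG cultures received chemicals for 48 h in serum-free induction medium (0.5% DMSO), 8 half-log concentrations up to 100 uM, duplicate.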

[5] = read-out: Heat shock 70 kDa protein 1 (HSPA1A), gene 3303; test: LTEA_HepaRG_HSPA1A: Life Technologies and Expression Analysis (LTEA) Assay for Heat shock 70 kDa protein 1 (HSPA1A) using HepaRG (AID 2283502)
How it was run: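 HSPA1A expression measured by qRT-PCR with ACTB/GAPDH/POLR2A normalization; curves fitted in both directions relative to DMSO vehicle. Exposure: 48 h in HepaRG cells, duplicate 8-point half-log series from 100 uM, 0.5% DMSO, serum-free induction medium.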

[6] = read-out: Hypoxia-inducible factor 1-alpha (Homo sapiens) (UniProt Q16665); test: LTEA_HepaRG_HIF1A: Life Technologies and Expression Analysis (LTEA) Assay for Hypoxia-inducible factor 1 (HIF1A) Trancription factor using HepaRG (AID 2283503)
How it was run: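 HIF1A transcript level read by qRT-PCR (ACTB, GAPDH, POLR2A normalization) after 48 h chemical exposure of HepaRG cultures. Eight half-log concentrations, top 100 uM, 0.5% DMSO vehicle, duplicates; bidirectional curve fit against DMSO baseline.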

[7] = read-out: 3-Hydroxy-3-Methylglutaryl-CoA Synthase 2 (HMGCS2), HMGCS2 (gene 3158); test: LTEA_HepaRG_HMGCS2: Life Technologies and Expression Analysis (LTEA) Assay for 3-Hydroxy-3-Methylglutaryl-CoA Synthase 2 (HMGCS2) using HepaRG (AID 2283504)
How it was run: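 Readout is HMGCS2 transcript by qRT-PCR, housekeeping-normalised (ACTB/GAPDH/POLR2A) and fitted bidirectionally against 0.5% DMSO. Differentiated HepaRG cells received chemicals 48 h, duplicate wells, eight half-log concentrations topping at 100 uM.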

HGF (gene 3082) = test: LTEA_HepaRG_HGF: Life Technologies and Expression Analysis (LTEA) Assay for Hepatocyte Growth Facto (HGF) using HepaRG (AID 2283505)
How it was run: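 HGF transcript was quantified by TaqMan qRT-PCR against three housekeeping genes after 48 h treatment of HepaRG cells. Exposure ran in duplicate over eight half-log steps topping at 100 uM in 0.5% DMSO vehicle.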

[8] = read-out: Insulin Like Growth Factor 1 (IGF1), IGF1 (gene 3479); test: LTEA_HepaRG_IGF1: Life Technologies and Expression Analysis (LTEA) Assay for Insulin Like Growth Factor 1 (IGF1) using HepaRG (AID 2283506)
How it was run: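 Expression measured by TaqMan qRT-PCR on a Fluidigm array, with three housekeeping genes for normalisation, after 48 h treatment of HepaRG cells. Top concentration 100 uM with half-log steps, 0.5% DMSO vehicle, bidirectional fit.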

[9] = read-out: Intercellular Adhesion Molecule 1 (ICAM1), ICAM1 (gene 3383); test: LTEA_HepaRG_ICAM1: Life Technologies and Expression Analysis (LTEA) Assay for Intercellular Adhesion Molecule 1 (ICAM1) using HepaRG (AID 2283507)
How it was run: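 ICAM1 transcript levels measured by qRT-PCR, normalized to three housekeeping genes (ACTB, GAPDH, POLR2A), after 48 h chemical exposure of HepaRG cells. Duplicate eight-point half-log series from 100 uM in 0.5% DMSO; gain or loss fitted against vehicle.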

Measured: AC50

Sequence of Hypoxia-inducible factor 1-alpha (Homo sapiens) (Q16665 whole entry, looked up): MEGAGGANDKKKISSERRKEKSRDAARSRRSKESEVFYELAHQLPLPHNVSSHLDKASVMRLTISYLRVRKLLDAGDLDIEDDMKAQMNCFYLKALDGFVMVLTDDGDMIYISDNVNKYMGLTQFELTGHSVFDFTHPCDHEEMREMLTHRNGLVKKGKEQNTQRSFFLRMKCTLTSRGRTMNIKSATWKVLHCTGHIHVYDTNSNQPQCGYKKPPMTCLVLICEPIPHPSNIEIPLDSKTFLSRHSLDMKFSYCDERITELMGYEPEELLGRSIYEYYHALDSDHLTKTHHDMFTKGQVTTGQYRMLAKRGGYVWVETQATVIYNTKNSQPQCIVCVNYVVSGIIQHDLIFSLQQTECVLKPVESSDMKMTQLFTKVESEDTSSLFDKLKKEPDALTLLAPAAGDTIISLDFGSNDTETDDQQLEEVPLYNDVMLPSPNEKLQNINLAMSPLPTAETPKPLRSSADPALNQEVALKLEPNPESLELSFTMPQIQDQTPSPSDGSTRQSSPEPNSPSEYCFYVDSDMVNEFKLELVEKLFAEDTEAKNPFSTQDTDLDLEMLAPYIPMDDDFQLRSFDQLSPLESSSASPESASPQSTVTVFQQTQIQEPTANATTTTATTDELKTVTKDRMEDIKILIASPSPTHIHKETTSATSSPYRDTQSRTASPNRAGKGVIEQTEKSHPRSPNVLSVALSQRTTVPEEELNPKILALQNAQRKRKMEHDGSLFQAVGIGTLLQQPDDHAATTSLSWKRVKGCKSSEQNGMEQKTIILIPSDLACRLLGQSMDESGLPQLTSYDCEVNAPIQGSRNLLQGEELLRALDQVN

Cc1ccc(C)c(O)c1C
inactive: all assays above

C=CCc1ccc(O)c(OC)c1
inactive: all assays above

CCCCCCOCCO
inactive: all assays above

CCCCOC(=O)CCCCCCCCC(=O)OCCCC
inactive: all assays above

Cc1cc(NC(=O)C(=O)O)cc(C)c1Oc1ccc(O)c2c1CCC2
active: [6] 0.021 µM | [7] 0.00423 µM | [8] 0.022 µM
inactive: all other assays above

CCNc1cccc(C)c1
inactive: all assays above

Cc1ccc2ncccc2c1
inactive: all assays above

COc1ccc2c(c1)c(CC(=O)O)c(C)n2C(=O)c1ccc(Cl)cc1
inactive: all assays above

CC(=O)OC/C=C(\C)CCC=C(C)C
inactive: all assays above

C1CCC(SSC2CCCCC2)CC1
inactive: all assays above

NCC1(Cc2noc(=O)[nH]2)CCCCC1
inactive: all assays above

CN1CCN(Cc2cc(-c3ccc4[nH]c(=O)oc4c3)co2)[C@@H](c2ccc(F)cc2)C1
active: [2] 71.9 µM
inactive: all other assays above

C=CCOC(=O)c1ccccc1C(=O)OCC=C
inactive: all assays above

O=C(OCCCCCOC(=O)c1ccccc1)c1ccccc1
inactive: [2] | [5] | [6] | [7]
active: [1] 0.543 µM | [3] 1.57 µM | [4] 1.62 µM | HGF (gene 3082) 2.12 µM | [8] 1.97 µM | [9] 3.24 µM

CC(C)c1ccc(C(=O)N=C(N)N)cc1S(C)(=O)=O
active: [1] 0.336 µM | [3] 0.441 µM | [4] 0.446 µM | [5] 7.39 µM | HGF (gene 3082) 7.39 µM | [8] 0.362 µM | [9] 0.388 µM
inactive: [2] | [6] | [7]

COCCOCCOC
inactive: [2] | [5] | [7] | [8]
active: [1] 2.1 µM | [3] 0.925 µM | [4] 2.14 µM | [6] 9.92 µM | HGF (gene 3082) 1.5 µM | [9] 0.87 µM

CC(=O)OCCOCCOCCOC(C)=O
inactive: all assays above

Cc1oc(-c2ccccc2)nc1CCOc1cccc2c1ccn2CCC(=O)O
inactive: [5] | [6] | HGF (gene 3082)
active: [1] 50 µM | [2] 90.2 µM | [3] 75.8 µM | [4] 9.92 µM | [7] 83.2 µM | [8] 69.9 µM | [9] 85.6 µM

CCCCN(CCCC)CCCC
inactive: all assays above

CC=Cc1ccc(O)c(OC)c1
inactive: all assays above

CCCCCCCC=O
inactive: all assays above

CNC(=O)[C@H]1O[C@@H](n2cnc3c(NCc4cc(Cl)ccc4OCc4cc(C)no4)ncnc32)[C@H](O)[C@@H]1N
inactive: all assays above

Cc1nc(-c2ccc3c(c2)CCN(CCC2CCC(NC(=O)/C=C/c4ccc(F)cc4)CC2)CC3)no1 (stereo not given)
inactive: all assays above

CCCCCCCCCCC
inactive: all assays above

O=C(O)Cc1ccccc1Nc1c(Cl)cccc1Cl
active: [8] 16.5 µM
inactive: all other assays above

CCCCCCCCCCCCCCCC
inactive: all assays above

O=[N+]([O-])C(CO)(CO)CO
inactive: all assays above

CC(CO)OC(C)CO (stereo not given) (tested in a mixture with another compound)
inactive: all assays above

CCCCCC(=O)O
inactive: all assays above

COC(=O)c1ccc(O)cc1
inactive: all assays above

CCCCCCC(=O)OCC
inactive: all assays above

Oc1ccc2ccccc2c1N=Nc1ccccc1
active: [1] 5.52 µM | [2] 12.6 µM | [3] 24.6 µM | [7] 14.8 µM | [8] 50 µM
inactive: [4] | [5] | [6] | HGF (gene 3082) | [9]

CN1CCCC1=O
inactive: all assays above

CC1(C)CC(N=C=O)CC(C)(CN=C=O)C1 (stereo not given)
inactive: all assays above

NC(=O)Cn1c(=O)cc(CCN2CCN(c3nccc4sccc34)CC2)c2ccc(F)cc21
active: [2] 83.8 µM | [5] 21.9 µM | [6] 13.1 µM | [7] 50 µM | [9] 50 µM
inactive: [1] | [3] | [4] | HGF (gene 3082) | [8]

Nc1ccccc1N
active: [1] 86.4 µM | [2] 67.7 µM | [5] 50 µM | [7] 74 µM | [8] 66.8 µM
inactive: all other assays above

CCCCC(CC)COC(=O)CC(C(=O)OCC(CC)CCCC)S(=O)(=O)O (stereo not given)
active: [1] 94.6 µM | [2] 87 µM | [3] 79.7 µM | [5] 38.1 µM | [7] 79.6 µM
inactive: [4] | [6] | HGF (gene 3082) | [8] | [9]

CCCCCCCCCCCC(=O)OC
inactive: all assays above

COCCOC[C@H](CC1(C(=O)NC2CCC(C(=O)O)CC2)CCCC1)C(=O)Oc1ccc2c(c1)CCC2 (stereo not given in full)
inactive: all assays above

C[Si]1(C)O[Si](C)(C)O[Si](C)(C)O[Si](C)(C)O1
inactive: all assays above

COc1cc(-c2nc(NC(=O)c3cc4cc(C)cc(C)c4n3CC(=O)O)sc2CCC2CCCCC2)c(OC)cc1Cl
active: [1] 14 µM | [2] 3.17 µM | [3] 19.4 µM | [4] 3.86 µM | [5] 11.1 µM | [6] 11 µM | [7] 6.61 µM | HGF (gene 3082) 6.32 µM | [8] 6.45 µM
inactive: [9]

Cc1cc(=O)[nH]c(=S)[nH]1
inactive: all assays above

OC[C@@H](O)[C@@H](O)[C@H](O)[C@H](O)CO
inactive: all assays above
